Results as given in PubChem BioAssay (Tox21).
Records with an inconclusive call do not appear. Entries that show only a call come without a potency. Activity calls are given as the source filed them. Calls come from the whole dose curve.

Test: qHTS assay for small molecule agonists of the p53 signaling pathway (AID 651631); note: nearly all actives have a fitted effect of over 15% in size
Conditions: HCT-116 p53RE-bla reporter, beta-lactamase FRET ratio, 16 h; series mostly up to 73.3 µM
Description: U.S. Tox21 Program National Center for Advancing Translational Sciences [NCATS] NIH Chemical Genomics Center [NCGC] U.S. Environmental Protection Agency [EPA] National Institutes of Environmental Health Sciences [NIEHS] National Toxicology Program [NTP] U.S. Food and Drug Administration [FDA] Tox21 Assay Overview: p53, a tumor suppressor protein, is activated following cellular insult, including DNA damage and other cellular stresses. The activation of p53 regulates cell fate by inducing DNA repair, cell cycle arrest, apoptosis, or cellular senescence. The activation of p53, therefore, is a good indicator of DNA damage and other cellular stresses. The CellSensor p53RE-bla HCT-116 cell line (Invitrogen) contains a stably integrated beta-lactamase reporter gene under control of the p53 response elements. The activation of the reporter gene under culture conditions can be detected by fluorescence intensity. This cell line was used to screen the Tox21 compound library in a 1536-well plate format and to identify agonists that activate the p53 signaling pathway.
Tox21 Assay Protocol Summary: The p53RE-bla cells were dispensed at 4,000 cells/5 ul/well in 1536-well black wall/clear bottom plates using a Multidrop dispenser. After the assay plates were incubated at a 37 C/5% CO2 incubator for 5 hours, 23 nL of compounds dissolved in DMSO, positive controls or DMSO only was transferred to the assay plate by a pin tool. The plates were incubated at 37 C for 16 hours. After 1 uL of LiveBLAzerTM B/G FRET substrate was added using a Flying Reagent Dispenser, the plates were incubated at room temperature for 2 hours, and fluorescence intensity was measured by an Envision plate reader.
With `CC(Cc1ccccc1)NCCn1cnc2c1c(=O)n(C)c(=O)n2C` (stereo not given) the Potency was “inactive”.
With `CCN(CC)CCOC(=O)C(O)(c1ccccc1)c1ccccc1` the Potency was “inactive”.
With `CON(C)C(=O)Nc1ccc(Br)cc1` the Potency was “inactive”.
For `O=C(Cl)CCl`, the Potency was “inactive”.
With `Cc1cc(OC(=O)N(C)C)nn1C(=O)N(C)C` the Potency was “inactive”.
For `CC(C)c1ccc(O)cc1`, the Potency was “inactive”.
In the case of `CC(=NC#N)N(C)Cc1ccc(Cl)nc1`, the Potency is reported as “inactive”.
For `BrCc1ccc(Br)cc1`, the Potency was “inactive”.
With `N#CC(Br)(Br)C(N)=O` the Potency was “inactive”.
In the case of `O=C(Cl)C(Cl)(Cl)Cl`, the Potency is reported as “inactive”.
With `C=CCCC#N` the Potency was “inactive”.
For `O=S1(=O)OCCO1`, the Potency was “inactive”.
In the case of `CC(C)N(Cc1ccccc1)C(=O)C(C)(C)C`, the Potency is reported as “inactive”.
In the case of `CCCCCCCCSC(=O)Oc1cc(Cl)nnc1-c1ccccc1`, the Potency is reported as “inactive”.
With `COC(=O)[C@@H](N)CCCN/C(N)=N/[N+](=O)[O-]` the Potency was “inactive”.
For `C=CCc1cc(OC)c2c(c1)OCO2`, the Potency was “inactive”.
In the case of `C#CCOC(=O)/C=C(C)/C=C/CC(C)CCCC(C)C` (stereo not given), the Potency is reported as “inactive”.
With `CCCC(C)(COC(N)=O)COC(N)=O` the Potency was “inactive”.
With `CCN(CC)C1CCCCC1` the Potency was “inactive”.
For `CCC(C)(C#N)N=NC(C)(C#N)CC` (stereo not given), the Potency was “inactive”.
In the case of `O=C(O)CBr`, the Potency is reported as “inactive”.
In the case of `CC1=C2[C@H]3OC(=O)[C@@H](C)[C@@H]3CC[C@@]2(C)C=CC1=O`, the Potency is reported as “inactive”.
With `O=C(Cl)C(Cl)Cl` the Potency was “inactive”.
In the case of `CCN[C@@H](C)Cc1ccccc1`, the Potency is reported as “inactive”.
For `O=C1CC(=O)NC(=O)N1`, the Potency was “inactive”.
With `O=C(Cl)/C=C/C(=O)Cl` the Potency was “inactive”.
With `CCOC(=O)c1ncn2c1CN(C)C(=O)c1c(I)cccc1-2` the Potency was “inactive”.
With `CC(C)C(C)(N)C#N` (stereo not given) the Potency was “inactive”.
With `CC(C)(C1CCC(O)CC1)C1CCC(O)CC1` (stereo not given) the Potency was “inactive”.
For `O=C(O)C(F)(F)C(F)(F)C(F)(F)C(F)(F)C(F)(F)C(F)(F)F`, the Potency was “inactive”.
In the case of `Nc1c(Cl)c(F)nc(OCC(=O)O)c1Cl`, the Potency is reported as “inactive”.
In the case of `C=C1CC[C@@]2(O)[C@H]3Cc4ccc(O)c5c4[C@@]2(CCN3CC2CC2)[C@H]1O5`, the Potency is reported as “inactive”.
In the case of `CC(Cl)(Cl)Cl`, the Potency is reported as “inactive”.
With `CC(C)(C)C(=O)Cl` the Potency was “inactive”.
With `c1ccc2c(c1)CCNC2` the Potency was “inactive”.
With `CC1NCCOC1c1ccccc1` (stereo not given) the Potency was “inactive”.
With `CC(C)(O)C(Cl)(Cl)Cl` the Potency was “inactive”.
In the case of `NC(=O)CS(=O)C(c1ccccc1)c1ccccc1` (stereo not given), the Potency is reported as “inactive”.
With `Oc1ccc(Cc2ccc(O)cc2)cc1` the Potency was “inactive”.
In the case of `C=C(Cl)CSC(=S)N(CC)CC`, the Potency is reported as “inactive”.
